Assay outcomes from PubChem BioAssay.
Compounds with a hit are over-represented: about 11% of the library has one in this group of screens.
NS1 function inh = blocks influenza NS1 protein function; hit rate 0.4% among 270,000; AID 2326; Potency, µM (highest dose often 46.1 µM), inactives show top-dose activity, positive = more growth; calls by dose curve; also: actives are rising curves; nearly all actives have a fitted effect of over 50% in size
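Recovery from NS1-induced slow growth read by OD600 in budding yeast switched to galactose assay medium (pH 6.0, -URA) at 1:100 dilution. Compound 23 nl per well; the matching strain lacking NS1 serves as control.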
VACV mCherry inh = vaccinia inhibition (mCherry reporter) | Potency, µM (titrated, usually from 36.5 µM), inactives show at the highest dose activity change, negative = inhibition, actives largely listed as inhibitors | hit rate 0.63% among 310,000 | AID 720579 | Vaccinia virus mCherry reporter infection, fluorescence; calls by dose curve; tested in A549 cells; also: % is scaled to controls: 0 for no effect and ±100 for the full control effect; nearly all actives have a fitted effect of over 35% in size
Pf growth 96h = P. falciparum growth inhibition at 96 hours | Potency, µM (top dose mostly 28.7 µM), inactives show at the highest dose activity change, negative = inhibition, hits mostly inhibitors | hit rate 6.9% among 320,000 | P. falciparum luciferase reporter growth, 96 h; also: % is scaled to controls: 0 for no effect and ±100 for the full control effect
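P. falciparum expressing integrated firefly luciferase, in erythrocytes at 2% hematocrit, 0.05% parasitemia, incubated with compounds 96 h at 37 C, 5% CO2. Growth inhibition read as loss of luminescence; two-generation exposure targets delayed-death apicoplast inhibitors.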
Pf growth 48h = P. falciparum growth inhibition at 48 hours (one generation); AID 504832; P. falciparum luciferase growth in erythrocytes, 48 h; hit rate 5.9% among 310,000; Potency, µM (titrated, usually from 28.7 µM), inactives show at the highest dose activity change, negative = inhibition, actives largely listed as inhibitors; also: % is scaled to controls: 0 for no effect and ±100 for the full control effect
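First compound was added to culture medium, then infected red cells at 0.1% parasitemia and 2% hematocrit (final). After incubation at 37 C under 5% CO2, luciferase detection reagent was dispensed and light output recorded.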
HCV inh = HCV inhibition | Huh7.5.1 HCVcc-Cre infection, luciferase reporter, 44 h | Potency, µM (top dose mostly 41.8 µM), for inactives: at the highest dose activity change, negative = inhibition, usual class: inhibitors | hit rate 3.4% among 340,000 | AID 651820; also: % is scaled to controls: 0 for no effect and ±100 for the full control effect
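Infectious HCV cell culture screen: compound-treated cells (1,000/well, pre-plated 4 h) are infected with HCVcc-Cre at roughly 0.5 moi and grown 44 h. Infection is quantified by luciferase signal after 15 min substrate incubation at room temperature.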
VACV Venus inh = inhibitors of vaccinia virus (Venus reporter) | Vaccinia virus Venus reporter expression, fluorescence | Potency, µM (doses to about 36.5 µM), for the others: at the top dose activity change, negative = inhibition, hits mostly inhibitors | hit rate 0.46% among 330,000 | AID 720580; calls by dose curve; tested in A549 cells; also: % is scaled to controls: 0 for no effect and ±100 for the full control effect; nearly all actives have a fitted effect of over 30% in size
* marks the source's active call; other numbers are inactive results; i = inactive; ? = inconclusive; · = no result given; ! = a repeat was not active; [ ] = dose if it differs, or a comment. Unless noted, calls follow the shape of the dose curve; as a rule, active = well fitted inhibition curve with a large enough effect; inconclusive = small, poorly fitted or top-dose-only effect, or another doubt; inactive = no such curve, though single readings can be large or run the other way. Potency is read from the fitted curve at half-maximal effect.

SMILES	NS1 function inh	VACV mCherry inh	Pf growth 96h	Pf growth 48h	HCV inh	VACV Venus inh
Cc1nnc(SCC(=O)NC2CC2)s1	13%	-26%	13µM*	-1%	9%	-9%
COCc1ccc(CN2CCCC(C(=O)c3sccc3C)C2)o1 (configuration not stated)	1%	i	15µM*	14%	-24%	-10%
O=C(Cn1nc2c(cc1=O)CCCC2)Nc1ccc(F)cc1F	·	-13%	·	·	·	-6%
O=C(Nc1ccc(C(=O)N2CCCC2)cc1)c1ccccc1F	4%	·	·	113%	7%	·
O=C(NC1CC(=O)N(c2ccc(Cl)cc2)C1)c1ccc(S(=O)(=O)N2CCOCC2)cc1 (configuration not stated)	·	-19%	·	·	·	-18%
Cc1ccccc1C(=O)Nc1nnc([C@@H]2C[C@H](O)[C@@H](CO)O2)s1	·	-10%	·	·	·	-7%
CCOC(=O)C1CCN(S(=O)(=O)c2ccc3c(c2)CC(C)N3C(=O)C2CC2)CC1 (configuration not stated)	-26%	-8%	?	?	-27%	-22%
CCCCN(CCCNC(=O)C1CCCN(S(=O)(=O)CCC)C1)Cc1ccccc1 (configuration not stated)	1%	·	0%	-3%[0.00184 µM]	6%	·
CC(OC(=O)c1cc2ccccc2cc1O)C(=O)Nc1ccc(S(N)(=O)=O)cc1 (configuration not stated)	1%	·	20%	0%	-4%	·
CCc1ccccc1NC(=O)CSc1nccn1C	·	-1%	·	·	·	-6%
O=C(N/C(=C/c1ccco1)C(=O)N1CCCC1)c1cccs1	14%	-20%	-21%	?	11%	-14%
CCN(CC)c1ccc(N)cc1	·	?	?	1.9µM*	?	-20%
O=C(Nc1ccccc1)c1ccc(S(=O)(=O)N2CCCC2)cc1	-13%	·	37%	?	6%	·
Cc1cc(C)c2c(CN3CCN(c4ccccc4)CC3)cc(=O)oc2c1	·	i	·	·	·	-9%
Clc1ccc2c(c1)-n1cc(-c3ccccc3)nc1CO2	·	-8%	·	·	·	-7%
Cc1ccc(CC(=O)OCCNC(=O)c2cccnc2)cc1	0%	-6%	5%[5.75 µM]	0%	21%	-1%
O=S(=O)(Nc1ccc2c(c1)nc1n2CCN(Cc2ccccc2)C1)c1ccccc1	5%	·	39%	66%	5.6µM*	·
Cn1cc(C2NC(=O)c3c(sc4c3CCCC4)N2)c2ccccc21 (configuration not stated)	-41%	·	·	·	·	·
CC(CCc1ccco1)NC(=O)CSc1cc(=O)n(C)c2ccccc12 (configuration not stated)	2%	?	4.1µM*	50%	-6%	-15%
COc1ccc(-c2nc(-c3ccc4c(c3)OCO4)[nH]c2-c2ccc(OC)cc2)cc1	·	?	57%	?	8.9µM*	?
COc1ccc(/C=C/C(=O)Nc2ccccc2C(N)=O)cc1S(=O)(=O)N1CCOCC1	·	-3%	4.1µM*	?	0%	-8%
O=C(O)CCn1c(SCCOc2ccccc2F)nc2ccccc21	-1%	·	10µM*	?	20%	·
CCN(CC(=O)Nc1cc(Cl)ccc1C)C(=O)C1CCN(c2ncnc3sc(C)c(C)c23)CC1	·	11µM*	·	·	·	?
Cn1ncc2c(c(SCc3ccc(Cl)cc3Cl)nn2C)c1=O	3%	-18%	?	7.4µM*	?	-24%
CCOc1cccc2cc(C(=O)Oc3ccc(OC)cc3)c(=O)oc12	-55%	-9%	78%	2%	19%	-6%
SMILES	NS1 function inh	VACV mCherry inh	Pf growth 96h	Pf growth 48h	HCV inh	VACV Venus inh
COCCn1c(=NC(=O)/C=C/c2ccccc2)sc2cc(NC(C)=O)ccc21	-4%	i	2.6µM*	?	-17%	-14%
Cc1oc(-c2ccccc2Cl)nc1CN1CCCC1c1ccc(F)cc1 (configuration not stated)	-2%	·	6.6µM*	?	-13%	·
CCCNC(=O)/C=C/c1ccc(S(=O)(=O)Nc2ccccc2OC)cc1	·	i	9.3µM*	-24%	?	-11%
CCC(=O)c1ccccc1OCCCn1cncn1	-2%	-16%	·	18%	-30%	-4%
COc1cc2c(cc1OC)CN(CCC(C)c1ccc(Cl)cc1)CC2 (configuration not stated)	·	-8%	·	·	?	-6%
CCc1cccc(NC(=O)c2cccc3c2C(=O)N(CC2CCCO2)C3)c1 (configuration not stated)	-44%	-1%	?	?	11µM*	9%
Nc1c(NCCN2CCCCC2)c2ccccc2oc1=O	2%	·	?	0%	-24%	·
CC1CCN(S(=O)(=O)c2ccc(C(=O)Nc3ncccc3O)cc2)CC1	16%	-15%	5.2µM*	?	-23%	-8%
CN(C)S(=O)(=O)c1cccc(-c2nn(-c3ccccc3)cc2/C=C(\C#N)c2nc3ccccc3[nH]2)c1	26%	15%	1.5µM*	2.1µM*	?	14%
COc1cccc(C(=O)Nc2cc(Cl)c(O)c(Cl)c2)c1	-47%	·	0%	-4%	6%	·
CC1Cc2cc(S(=O)(=O)N3CCC(C(=O)N(C)Cc4ccccc4)CC3)ccc2N1C(=O)C1CC1 (configuration not stated)	0%	·	10µM*	13µM*	5.6µM*	·
COc1cc(SC)ccc1C(=O)N1CCN(Cc2ccccc2)CC1	4%	·	9%	2%	25µM*	·
CCOc1cccc(OCCOCCn2cnc3ccccc3c2=O)c1	-4%	-13%	?	·	-3%	-16%
COc1cc([N+](=O)[O-])ccc1Nc1nc(C)cc(C)n1	4%	-17%	9.3µM*	15%	?	-2%
CC(=O)N1CC(C)Sc2ccc(S(=O)(=O)NCCc3ccc(C)cc3)cc21 (configuration not stated)	-24%	·	?	0%	11µM*	·
CCOC(=O)c1ccc(NC(=O)Cn2cccc2)cc1	-13%	·	?	35%	-11%	·
